The list is not random: actives were taken first. Their share in the collection is about 5%.
USP8 inh: inhibitors of human USP8 deubiquitinase. purified USP8, Ub-rhodamine cleavage fluorescence, 30 min. inhibition, % at 20 µM. AID 1645853. P40818. 47,000 compounds, 4.2% hits
UCHL1 block: inhibitors of human UCHL1 deubiquitinase | P09936 | 47,000 compounds, 0.2% hits | inhibition, % at 20 µM | purified UCHL1, Ub-rhodamine cleavage fluorescence | AID 1645859
Target sequence (P09936 whole entry, looked up): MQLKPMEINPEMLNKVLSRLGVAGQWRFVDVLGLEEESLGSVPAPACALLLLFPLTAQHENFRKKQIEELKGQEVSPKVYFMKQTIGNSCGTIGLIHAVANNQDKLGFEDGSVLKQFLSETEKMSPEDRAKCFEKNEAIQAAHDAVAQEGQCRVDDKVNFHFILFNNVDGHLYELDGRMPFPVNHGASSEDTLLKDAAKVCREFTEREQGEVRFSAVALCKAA
USP10 inh: blocks human USP10 ubiquitin-rhodamine cleavage | purified USP10, Ub-rhodamine fluorescence, 60 min | inhibition, % at 20 µM | AID 1645856 | Q14694 | 47,000 compounds, 1.1% hits
USP7 block: inhibitors of human USP7 deubiquitinase. inhibition, % at 20 µM. purified USP7, Ub-rhodamine cleavage fluorescence. 47,000 compounds, 0.3% hits
* = called active by the depositor. No stated cut-off is given here; in the data, active means inhibition above about 30%; inactive means the rest.

`COc1ccccc1CNC(=O)c1[nH]nc2c1CCc1ccccc1-2` gave USP8 inh -5, UCHL1 block 5, USP10 inh -1 and USP7 block 9.
Screening Cc1ccc(S(=O)(=O)N2CCN(C(=O)CN3c4ccccc4CC3C)CC2)c(C)c1 (stereo unspecified) returned USP8 inh 37*, UCHL1 block -6, USP10 inh -12 and USP7 block -1.
`Cc1nc2nc(C(c3ccccc3)c3ccccc3)[nH]n2c(=O)c1Cc1ccccc1` gave USP8 inh 27, UCHL1 block 3, USP10 inh 34* and USP7 block 11.
`O=C(CC1C(=O)Nc2nc(-c3ccccc3)nn21)Nc1ccccc1` (stereo unspecified) gave USP8 inh 1, UCHL1 block -1, USP10 inh 2 and USP7 block 0.
Screening CCCN1C=NS(=O)(=O)c2cc(C(=O)Nc3ccccc3C)ccc21 returned USP8 inh 1, UCHL1 block 0, USP10 inh 2 and USP7 block 0.
For O=c1[nH]c2ccc(S(=O)(=O)Nc3ccc(O)c4ccccc34)cc2[nH]1 the results were USP8 inh 95*, UCHL1 block 37*, USP10 inh 49* and USP7 block -72.
`Cc1cc(=O)[nH]c(Sc2c(-c3ccccc3)c3cc([N+](=O)[O-])ccc3[nH]c2=O)n1` gave USP8 inh -34, UCHL1 block 3, USP10 inh 15 and USP7 block -135.
Screening COc1cc2c(oc(=O)c3cc(C)cc(OC)c32)c2c([C@@H]3OC(C)[C@@H](O)[C@@](C)(O)C3O)ccc(O)c12 (stereo partly specified) returned USP8 inh 59*, UCHL1 block 17, USP10 inh 4 and USP7 block -25.
`Cc1ccc(C(=O)Cn2c(=O)n(C(C)C)c3nc(-c4ccco4)nc(C(N)=O)c32)c(C)c1` gave USP8 inh 40*, UCHL1 block 14, USP10 inh -2 and USP7 block 26.
For Cc1ccc(NC(=O)CSC2=NC3(CCCCC3)Nc3ccccc32)cc1 the results were USP8 inh 38*, UCHL1 block 1, USP10 inh 3 and USP7 block -2.
Screening Cn1cc(-c2nc(C(=O)Nc3ccc(C#N)cc3)cs2)c2cccnc21 returned USP8 inh 85*, UCHL1 block 2, USP10 inh 14 and USP7 block 10.
CCN(CC)CCn1c(NC(=O)c2ccc(S(=O)(=O)N3CCOCC3)cc2)nc2ccccc21 was read as USP8 inh 70*, UCHL1 block 2, USP10 inh -3 and USP7 block 0.
C[C@@H]1CC[C@H]2C(C)(C)[C@H](O)CC[C@]2(C)[C@]12Cc1c(O)cc(C=O)c(C=O)c1O2 was read as USP8 inh -1, UCHL1 block 0, USP10 inh 0 and USP7 block -14.
For COc1cccc(NC(=O)Cn2cnc3c(c(C)c(C)n3-c3ccccc3)c2=O)c1 the results were USP8 inh 20, UCHL1 block 6, USP10 inh 13 and USP7 block 3.
Screening O=C(CCCn1c(=O)c2ccccc2n(CC(=O)N2CCN(c3ccccc3)CC2)c1=O)NCc1ccco1 returned USP8 inh 36*, UCHL1 block 4, USP10 inh -1 and USP7 block -3.
O=C(Oc1ccc(-c2nccc(-c3cccs3)n2)cc1)c1ccco1 was read as USP8 inh 36*, UCHL1 block 5, USP10 inh 5 and USP7 block 9.
O=C(c1ccc(F)cc1)[C@@H]1[C@H](C(=O)OC(c2ccccc2)c2ccccc2)N2c3ccccc3C=CC2[C@@]12C(=O)Nc1ccccc12 (stereo partly specified) was read as USP8 inh -13, UCHL1 block -29, USP10 inh -9 and USP7 block -34.
Screening Cc1ccc(CCNC(=O)Cn2cnc3c(nc4n3CCCCC4)c2=O)cc1 returned USP8 inh -14, UCHL1 block -4, USP10 inh -3 and USP7 block -12.
Screening O=S(=O)(Nc1ccc2[nH]ncc2c1)c1ccc2c(c1)CCC2 returned USP8 inh 11, UCHL1 block -5, USP10 inh 2 and USP7 block -4.
For CNc1cncc(C2CCN(C(=O)c3ccn(C)n3)CC2)n1 the results were USP8 inh 6, UCHL1 block -1, USP10 inh -5 and USP7 block 1.
Screening COc1cc2c(cc1OC)-c1cc(Nc3ccc(Br)cc3)nc(=O)n1CC2 returned USP8 inh 8, UCHL1 block -3, USP10 inh 43* and USP7 block 7.
For Cc1ccc(NC(=O)COc2ccccc2/C=C2/NC(=O)N(Cc3ccc(F)cc3)C2=O)cc1 the results were USP8 inh 24, UCHL1 block 1, USP10 inh 36* and USP7 block 13.
Screening CC1=CC(=O)C(C2=C(O)C(=O)C(C)=CC2=O)=C(O)C1=O returned USP8 inh 32*, UCHL1 block 13, USP10 inh 8 and USP7 block -122.
O=C(NC1CCCCCC1)c1cccc(S(=O)(=O)Nc2cc(C(F)(F)F)ccc2Cl)c1 was read as USP8 inh 26, UCHL1 block 6, USP10 inh 53* and USP7 block 2.
Screening CCCN(CC(=O)Nc1ccccc1C)CC(=O)Nc1cccc2ccccc12 returned USP8 inh 13, UCHL1 block 6, USP10 inh 6 and USP7 block 3.
Screening COc1ccc(CNC(=O)C2COc3ccc(OC)cc3C2)cc1 (stereo unspecified) returned USP8 inh 1, UCHL1 block -4, USP10 inh 3 and USP7 block -1.
O=C(Cn1c(=O)n(CCC(=O)N2CCc3ccccc3C2)c(=O)c2ccccc21)NCCC1=CCCCC1 was read as USP8 inh 7, UCHL1 block 4, USP10 inh 11 and USP7 block 11.
For O=C(O)C1CCCCN1Cc1c(-c2cccs2)nc2ccccn12 (stereo unspecified) the results were USP8 inh -7, UCHL1 block -9, USP10 inh -8 and USP7 block -7.
For Cc1ccc(CS(=O)(=O)c2cn(CC(=O)NCCC3=CCCCC3)c3ccccc23)cc1 the results were USP8 inh 15, UCHL1 block 0, USP10 inh 6 and USP7 block 3.
COc1cc(CCC(=O)NC2CCCc3ccccc32)cc(OC)c1OC (stereo unspecified) was read as USP8 inh 7, UCHL1 block 0, USP10 inh 0 and USP7 block 4.
`O=C(CCc1ccccc1)Nc1cc(F)c2nc(N3CCOCC3)ccc2c1` gave USP8 inh 46*, UCHL1 block -2, USP10 inh -2 and USP7 block -5.
`O=S(=O)(C1CCCC1)N1CCC(O)(CN2CCOCC2)C1` (stereo unspecified) gave USP8 inh 4, UCHL1 block 0, USP10 inh -1 and USP7 block 0.
`Cc1ccc(NC(=O)C2CCN(c3nc4nc[nH]c(=O)c4s3)CC2)cc1F` gave USP8 inh 39*, UCHL1 block 0, USP10 inh -8 and USP7 block 6.
`O=C(CCCn1c(=O)c2cc(Cl)ccc2n(CC(=O)Nc2cccc(F)c2)c1=O)NCc1ccco1` gave USP8 inh 30*, UCHL1 block -3, USP10 inh 28 and USP7 block -3.
Screening Nc1c(-c2ccccn2)nsc1C(=O)N1CCc2ccccc2C1 returned USP8 inh 2, UCHL1 block 2, USP10 inh 2 and USP7 block 0.

High-throughput results as filed in PubChem.
